Columns and labels:
Experiment in all cases: DAPPL (digital affinity profiling via proximity ligation, sequencing); 10 mM Tris-HCl pH 7.5, 50 mM NaCl, 1 mM DTT, 4% glycerol, room temperature, 30 min; GST-TFs on glutathione beads, 16-mer random dsDNA library, 0.1% formaldehyde crosslink after washing; high values mean tight binding
Conditions in all cases: protein: recombinant; tags: N-terminal GST; dsDNA, one strand shown
FLI1 = biological target: T1, FLI1 (Homo sapiens, UniProt Q01543 1-452)
T1 sequence: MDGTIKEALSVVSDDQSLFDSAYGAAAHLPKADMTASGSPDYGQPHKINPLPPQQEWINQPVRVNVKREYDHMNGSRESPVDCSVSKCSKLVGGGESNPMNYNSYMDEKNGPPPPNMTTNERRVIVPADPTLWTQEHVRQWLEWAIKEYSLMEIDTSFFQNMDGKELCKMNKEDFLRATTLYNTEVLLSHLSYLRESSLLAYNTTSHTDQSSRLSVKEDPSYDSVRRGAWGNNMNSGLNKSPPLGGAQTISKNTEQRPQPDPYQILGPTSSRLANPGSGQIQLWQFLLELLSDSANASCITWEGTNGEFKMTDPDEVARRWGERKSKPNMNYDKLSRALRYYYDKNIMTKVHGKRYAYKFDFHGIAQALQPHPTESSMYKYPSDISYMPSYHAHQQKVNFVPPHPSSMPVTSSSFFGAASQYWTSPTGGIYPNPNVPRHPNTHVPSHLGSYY
Outline: (§1)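 The binding signal reported is, for every hexamer, its read frequency for a factor over its read frequency for the tag-only sample. Reads came from pools of yeast-expressed, GST-fused human transcription factors on glutathione beads, barcoded with DNA and mixed with that sample, which were incubated with 200 nmole of a random double-stranded 16-mer DNA library in Tris/NaCl/DTT/glycerol buffer at room temperature for 30 min. After washing, the pools were crosslinked with 0.1% formaldehyde, proximity-ligated with BsaI/T4 ligase for 1 h at 37 °C, PCR-amplified and sequenced on an Illumina NextSeq500.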

ELK1 = biological target: T2, ELK1 (Homo sapiens, UniProt P19419 1-428)
T2 sequence: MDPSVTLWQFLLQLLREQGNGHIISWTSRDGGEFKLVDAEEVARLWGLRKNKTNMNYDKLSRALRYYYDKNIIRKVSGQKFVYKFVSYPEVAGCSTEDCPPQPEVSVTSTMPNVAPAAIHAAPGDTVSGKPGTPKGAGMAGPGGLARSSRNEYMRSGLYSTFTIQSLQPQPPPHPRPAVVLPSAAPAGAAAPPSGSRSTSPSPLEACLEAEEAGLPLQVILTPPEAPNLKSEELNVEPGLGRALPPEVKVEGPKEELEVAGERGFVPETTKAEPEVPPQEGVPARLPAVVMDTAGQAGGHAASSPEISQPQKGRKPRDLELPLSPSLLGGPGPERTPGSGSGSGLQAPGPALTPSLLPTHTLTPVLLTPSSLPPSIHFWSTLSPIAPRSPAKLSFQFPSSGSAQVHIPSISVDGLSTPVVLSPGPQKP
Outline: as §1

GABPA = biological target: T3, GABPA (Homo sapiens, UniProt Q06546 1-454)
T3 sequence: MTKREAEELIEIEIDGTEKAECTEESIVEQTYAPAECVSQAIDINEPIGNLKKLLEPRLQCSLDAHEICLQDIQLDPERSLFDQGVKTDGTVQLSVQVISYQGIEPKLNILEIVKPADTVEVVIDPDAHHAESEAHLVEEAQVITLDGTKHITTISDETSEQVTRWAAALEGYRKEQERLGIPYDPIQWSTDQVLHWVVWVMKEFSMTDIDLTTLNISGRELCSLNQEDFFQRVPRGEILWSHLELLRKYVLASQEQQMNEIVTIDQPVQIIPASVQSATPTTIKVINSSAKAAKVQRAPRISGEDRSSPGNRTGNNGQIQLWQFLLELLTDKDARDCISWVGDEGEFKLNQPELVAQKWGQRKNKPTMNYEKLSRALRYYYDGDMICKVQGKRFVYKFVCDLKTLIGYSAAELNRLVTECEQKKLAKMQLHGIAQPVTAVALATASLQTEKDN
Outline: as §1

ERG = biological target: T4, ERG (Homo sapiens, UniProt P11308 1-479)
T4 sequence: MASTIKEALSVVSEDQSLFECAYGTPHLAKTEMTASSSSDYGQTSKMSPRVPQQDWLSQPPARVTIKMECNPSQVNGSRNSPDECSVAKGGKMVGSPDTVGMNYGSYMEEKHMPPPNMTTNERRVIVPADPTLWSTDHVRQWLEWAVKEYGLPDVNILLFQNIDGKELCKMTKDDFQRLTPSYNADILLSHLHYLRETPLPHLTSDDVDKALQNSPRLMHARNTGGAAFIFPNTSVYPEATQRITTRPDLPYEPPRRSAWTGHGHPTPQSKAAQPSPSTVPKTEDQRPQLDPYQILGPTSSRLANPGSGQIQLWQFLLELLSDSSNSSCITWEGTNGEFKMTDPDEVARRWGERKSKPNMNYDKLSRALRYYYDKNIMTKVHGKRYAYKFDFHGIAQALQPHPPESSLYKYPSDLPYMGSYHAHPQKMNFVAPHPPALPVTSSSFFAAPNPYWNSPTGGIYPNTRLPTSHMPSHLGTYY
Outline: as §1

ELF1 = ELF1 (Homo sapiens, UniProt P32519 1-619)
Outline: as §1

EHF = biological target: T5, EHF (Homo sapiens, UniProt Q9NZC4 1-300)
T5 sequence: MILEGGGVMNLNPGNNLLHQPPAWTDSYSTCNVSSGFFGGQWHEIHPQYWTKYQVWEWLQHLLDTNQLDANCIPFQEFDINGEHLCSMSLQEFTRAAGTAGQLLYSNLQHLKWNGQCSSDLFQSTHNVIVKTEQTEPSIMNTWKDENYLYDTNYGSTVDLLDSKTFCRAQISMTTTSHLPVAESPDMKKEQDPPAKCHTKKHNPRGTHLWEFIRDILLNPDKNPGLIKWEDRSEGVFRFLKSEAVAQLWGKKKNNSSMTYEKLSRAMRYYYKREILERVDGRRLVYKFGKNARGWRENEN
Outline: as §1

SPI1 = SPI1 (Homo sapiens, UniProt P17947 1-270)
Outline: as §1

SPIB = SPIB (Homo sapiens, UniProt Q01892 1-262)
Outline: as §1

ELK3 = biological target: T6, ELK3 (Homo sapiens, UniProt P41970 1-407)
T6 sequence: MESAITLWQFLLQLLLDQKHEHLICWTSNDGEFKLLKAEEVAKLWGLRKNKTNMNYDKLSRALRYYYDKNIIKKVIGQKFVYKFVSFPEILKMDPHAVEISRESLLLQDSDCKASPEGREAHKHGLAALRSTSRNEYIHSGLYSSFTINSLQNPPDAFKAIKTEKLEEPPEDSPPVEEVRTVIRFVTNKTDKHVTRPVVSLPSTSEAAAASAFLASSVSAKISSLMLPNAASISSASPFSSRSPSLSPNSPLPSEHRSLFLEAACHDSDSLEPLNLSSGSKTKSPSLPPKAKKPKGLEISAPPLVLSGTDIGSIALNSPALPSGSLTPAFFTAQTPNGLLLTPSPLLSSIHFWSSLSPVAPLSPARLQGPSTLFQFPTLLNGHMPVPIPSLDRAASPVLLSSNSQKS
Outline: as §1

SPIB, sequence (Q01892 whole entry): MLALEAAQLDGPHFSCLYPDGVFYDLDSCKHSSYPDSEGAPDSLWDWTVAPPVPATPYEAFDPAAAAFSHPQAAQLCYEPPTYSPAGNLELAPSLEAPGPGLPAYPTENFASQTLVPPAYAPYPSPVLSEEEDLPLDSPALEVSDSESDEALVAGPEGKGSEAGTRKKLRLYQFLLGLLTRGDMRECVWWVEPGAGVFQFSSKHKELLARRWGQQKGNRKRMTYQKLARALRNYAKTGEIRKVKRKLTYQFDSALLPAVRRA
ELF1, sequence (P32519 whole entry): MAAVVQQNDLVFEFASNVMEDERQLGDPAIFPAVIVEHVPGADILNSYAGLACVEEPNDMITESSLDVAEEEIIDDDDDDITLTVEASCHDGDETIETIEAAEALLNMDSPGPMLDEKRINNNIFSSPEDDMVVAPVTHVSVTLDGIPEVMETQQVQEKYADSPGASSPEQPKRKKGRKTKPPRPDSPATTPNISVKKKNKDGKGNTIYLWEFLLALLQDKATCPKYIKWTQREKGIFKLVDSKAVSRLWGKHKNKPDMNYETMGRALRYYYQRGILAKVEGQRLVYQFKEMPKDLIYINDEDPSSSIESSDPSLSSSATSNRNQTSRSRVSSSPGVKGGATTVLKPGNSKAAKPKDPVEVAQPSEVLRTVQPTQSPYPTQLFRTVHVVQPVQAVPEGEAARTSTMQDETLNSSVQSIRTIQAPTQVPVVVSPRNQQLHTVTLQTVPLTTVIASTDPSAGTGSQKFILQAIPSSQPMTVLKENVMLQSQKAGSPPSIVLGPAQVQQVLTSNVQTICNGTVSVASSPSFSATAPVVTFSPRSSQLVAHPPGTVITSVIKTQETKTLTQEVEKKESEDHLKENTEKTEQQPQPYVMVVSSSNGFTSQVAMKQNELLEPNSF

Sequence | binding signal (FLI1) | binding signal (ELK1) | binding signal (GABPA) | binding signal (ERG) | binding signal (ELF1) | binding signal (EHF) | binding signal (SPI1) | binding signal (SPIB) | binding signal (ELK3)
TTAACG | 1.12 fold enrichment (6-mer frequency, TF over GST control) | 1.17 fold enrichment (6-mer frequency, TF over GST control) | 1.21 fold enrichment (6-mer frequency, TF over GST control) | 1.17 fold enrichment (6-mer frequency, TF over GST control) | 1.23 fold enrichment (6-mer frequency, TF over GST control) | 1.15 fold enrichment (6-mer frequency, TF over GST control) | 1.26 fold enrichment (6-mer frequency, TF over GST control) | 1.26 fold enrichment (6-mer frequency, TF over GST control) | 1.32 fold enrichment (6-mer frequency, TF over GST control)
CCAACT | 1.26 fold enrichment (6-mer frequency, TF over GST control) | 1.19 fold enrichment (6-mer frequency, TF over GST control) | 1.23 fold enrichment (6-mer frequency, TF over GST control) | 1.26 fold enrichment (6-mer frequency, TF over GST control) | 1.25 fold enrichment (6-mer frequency, TF over GST control) | 1.24 fold enrichment (6-mer frequency, TF over GST control) | 1.14 fold enrichment (6-mer frequency, TF over GST control) | 1.25 fold enrichment (6-mer frequency, TF over GST control) | 1.19 fold enrichment (6-mer frequency, TF over GST control)
ATGAAA | 1.11 fold enrichment (6-mer frequency, TF over GST control) | 1.17 fold enrichment (6-mer frequency, TF over GST control) | 1.16 fold enrichment (6-mer frequency, TF over GST control) | 1.17 fold enrichment (6-mer frequency, TF over GST control) | 1.2 fold enrichment (6-mer frequency, TF over GST control) | 1.16 fold enrichment (6-mer frequency, TF over GST control) | 1.2 fold enrichment (6-mer frequency, TF over GST control) | 1.15 fold enrichment (6-mer frequency, TF over GST control) | 1.06 fold enrichment (6-mer frequency, TF over GST control)
ACGTCT | 1.13 fold enrichment (6-mer frequency, TF over GST control) | 1.2 fold enrichment (6-mer frequency, TF over GST control) | 1.14 fold enrichment (6-mer frequency, TF over GST control) | 1.22 fold enrichment (6-mer frequency, TF over GST control) | 1.17 fold enrichment (6-mer frequency, TF over GST control) | 1.13 fold enrichment (6-mer frequency, TF over GST control) | 1.15 fold enrichment (6-mer frequency, TF over GST control) | 1.35 fold enrichment (6-mer frequency, TF over GST control) | 1.18 fold enrichment (6-mer frequency, TF over GST control)
TCGTCT | 1.52 fold enrichment (6-mer frequency, TF over GST control) | 1.34 fold enrichment (6-mer frequency, TF over GST control) | 1.43 fold enrichment (6-mer frequency, TF over GST control) | 1.34 fold enrichment (6-mer frequency, TF over GST control) | 1.4 fold enrichment (6-mer frequency, TF over GST control) | 1.38 fold enrichment (6-mer frequency, TF over GST control) | 1.26 fold enrichment (6-mer frequency, TF over GST control) | 1.42 fold enrichment (6-mer frequency, TF over GST control) | 1.23 fold enrichment (6-mer frequency, TF over GST control)
AATGCT | 1.16 fold enrichment (6-mer frequency, TF over GST control) | 1.17 fold enrichment (6-mer frequency, TF over GST control) | 1.14 fold enrichment (6-mer frequency, TF over GST control) | 1.16 fold enrichment (6-mer frequency, TF over GST control) | 1.16 fold enrichment (6-mer frequency, TF over GST control) | 1.14 fold enrichment (6-mer frequency, TF over GST control) | 1.12 fold enrichment (6-mer frequency, TF over GST control) | 1.16 fold enrichment (6-mer frequency, TF over GST control) | 1.12 fold enrichment (6-mer frequency, TF over GST control)
AATAAA | 1.2 fold enrichment (6-mer frequency, TF over GST control) | 1.2 fold enrichment (6-mer frequency, TF over GST control) | 1.27 fold enrichment (6-mer frequency, TF over GST control) | 1.21 fold enrichment (6-mer frequency, TF over GST control) | 1.27 fold enrichment (6-mer frequency, TF over GST control) | 1.25 fold enrichment (6-mer frequency, TF over GST control) | 1.32 fold enrichment (6-mer frequency, TF over GST control) | 1.26 fold enrichment (6-mer frequency, TF over GST control) | 1.27 fold enrichment (6-mer frequency, TF over GST control)

Reference: publication PMC7862700, “An all-to-all approach to the identification of sequence-specific readers for epigenetic DNA modifications on cytosine”
